# Assay results as given in PubChem BioAssay AID588689 (Southern Research Specialized Biocontainment Screening …, 2011).
# Among all 340,000 compounds or so, about 1,000 (0.29%) were called active. Cut-off read from the data, not from the text of the source: inconclusive = inhibition above about 29% without an active follow-up result; inactive = below that. Not all results are given here. Measured potencies and affinities stand elsewhere.
# Biological target: Genome polyprotein (Dengue virus type 2 (strain 16681-PDK53)) (UniProt P29991)
# Experiment: Dengue-2 NS5 methyltransferase inhibitors, primary screen, biochemical, confirmation dose response (AID 588689)
# Conditions: Dengue-2 NS5 methyltransferase capping enzyme assay, at 25 µM, stronger effect = higher value
# [1] = measured here: pilot screen replicate inhibition
Structure (SMILES),inhibition,inhibition [1]
O=C1C(=Cc2ccncc2)CCCc2ccccc21,-20.6% (inactive),–
O=C(NC(=S)N1CCCCCC1)c1cccc([N+](=O)[O-])c1,-2.29% (inactive),–
O=C(Cn1cc(C(F)(F)F)ccc1=O)NCCc1ccc(Cl)cc1Cl,-0.73% (inactive),–
O=C(/C=C/c1ccccc1)C1C(=O)c2ccccc2C1=O,-1.46% (inactive),–
Cc1ccc(/C=C/C(=O)C2C(=O)c3ccccc3C2=O)cc1,13.3% (inactive),–
Cc1ccc(C)c(N2CCN(C(=O)C3CCCN(S(=O)(=O)c4c(C)noc4C)C3)CC2)c1 (stereo not drawn),-2.75% (inactive),–
O=C(O)c1ccc(NCCC2=CCCCC2)c([N+](=O)[O-])c1,5.44% (inactive),–
O=C(NCCC1=CCCCC1)c1ccc(Cl)c([N+](=O)[O-])c1,0% (inactive),–
Nc1c(C(=O)N/N=C/c2ccccc2)cnn1-c1ccccc1,1.53% (inactive),–
O=C(O)c1ccc(NS(=O)(=O)c2ccc3c(c2)OCCCO3)cc1,-0.76% (inactive),–
COc1cccc(NS(=O)(=O)c2ccc3c(c2)NC(=O)CC(=O)N3)c1,-10.6% (inactive),–
COc1ccc(NS(=O)(=O)c2ccc(NS(=O)(=O)c3cccc(C(=O)O)c3)cc2)cc1,0% (inactive),–
CC(=O)c1ccc2c(c1)C1C=CCC1C(c1ccc(S(=O)(=O)N3CCOCC3)cc1)N2 (stereo not drawn),11.6% (inactive),–
COC(=O)c1ccc(C2Nc3ccc(/C(C)=N/NC(=O)C(OC)c4ccccc4)cc3C3C=CCC32)cc1 (stereo not drawn),-4.05% (inactive),–
COc1ccc(C(=O)N/N=C(\C)c2ccc3c(c2)C2C=CCC2C(c2ccccc2)N3)cc1 (stereo not drawn),2.59% (inactive),–
COc1cccc(NS(=O)(=O)c2ccc3c(c2)CC(=O)N3)c1,-6.98% (inactive),–
O=C(O)c1ccc2c(c1)C1C=CCC1C(c1cc3c(cc1Br)OCO3)N2 (stereo not drawn),6.19% (inactive),–
COc1ccc(CN2C3CCCC2CC(NC(=O)Nc2ccccc2)C3)cc1 (stereo not drawn),-8.9% (inactive),–
CCN(CC(=O)Nc1ccc2c(c1)OCCO2)S(=O)(=O)c1ccc(F)cc1,-12.2% (inactive),–
CCN(CC)S(=O)(=O)c1ccc(C(=O)NCCOC(=O)c2ccc(F)cc2F)cc1,8.01% (inactive),–
COc1ccccc1NS(=O)(=O)c1ccc2c(c1)OCCO2,-2.93% (inactive),–
Cc1ccc(S(=O)(=O)N2CCCCC2)cc1C(=O)NCc1ccc(S(N)(=O)=O)cc1,4.65% (inactive),–
COc1ccc(/C(O)=C2\C(=O)C(=O)N(CC3CCCO3)C2c2cc(OC)ccc2OC)cc1 (stereo not drawn),-3.45% (inactive),–

Structure (SMILES),inhibition,inhibition [1]
O=C(NCCC1=CCCCC1)c1cnc2n(c1=O)CCS2,3.21% (inactive),–
COc1ccccc1C(=O)NC(=O)COC(=O)Cc1n[nH]c(=O)c2ccccc12,3.6% (inactive),–
COc1ccc(NS(=O)(=O)c2cc([N+](=O)[O-])ccc2N/N=C\c2c(C)[nH]c3ccccc23)cc1,-20.6% (inactive),–
COc1ccc(S(=O)(=O)NCc2ccccn2)cc1Br,2.64% (inactive),3.33%
CSC1=C(C#N)C(=O)NC(c2ccc(Cl)cc2)S1 (stereo not drawn),-3.83% (inactive),–
N#CC1=C(Nc2ccccc2Cl)SC(c2ccccc2O)NC1=O (stereo not drawn),-11.1% (inactive),–
Cc1cc(N2C(=O)C=CC2=O)c([N+](=O)[O-])cc1C,-13.6% (inactive),–
Cc1c([N+](=O)[O-])cc(N2C(=O)C=CC2=O)cc1[N+](=O)[O-],8.16% (inactive),–
COc1ccc(-c2ccc(NS(=O)(=O)c3ccc([N+](=O)[O-])cc3)cc2)nn1,5.43% (inactive),–
COc1ccc(-n2nc(C(=O)NCC(=O)NCC3CCCO3)c3ccccc3c2=O)cc1 (stereo not drawn),-4.8% (inactive),-2.44%
Cc1ccc(C2(C(F)(F)F)NC(=O)N3N=C4CCCCCN4C3=C2C#N)cc1 (stereo not drawn),7.4% (inactive),–
COc1ccc(/C=C2/SC(=S)N(CCCC(=O)Nc3ccccc3C(=O)O)C2=O)cc1,12.5% (inactive),–
COc1ccc(/C=C2\SC(=S)N(CCC(=O)Nc3ccccc3C(=O)O)C2=O)cc1,-2.62% (inactive),–
CCc1ccc(/C=C2\SC(=S)N(CCCC(=O)Nc3ccc(C(=O)O)cc3)C2=O)cc1,17.8% (inactive),–
COc1ccc(/C=C2\SC(=S)N(CCCC(=O)Nc3ccccc3C(=O)O)C2=O)cc1OC,-34.8% (inactive),–
CCOc1ccc(/C=C2/SC(=S)N(CCC(=O)Nc3ccc(C(=O)O)cc3)C2=O)cc1,-7.39% (inactive),–
Cc1ccc(/C=C2\SC(=S)N(CCCC(=O)Nc3ccccc3C(=O)O)C2=O)cc1,15.4% (inactive),–
COc1ccc(CNC(=O)COC(=O)C(CCSC)NC(=O)c2ccco2)cc1OC (stereo not drawn),0% (inactive),–
O=C(c1cc(C2CC2)nn1-c1ccccc1)N1CCN(Cc2ccccc2F)CC1,-3.6% (inactive),–
Cc1cc(C(=O)COC(=O)c2n[nH]c(=O)c3ccccc23)c(C)n1C(C)C,-4.04% (inactive),–
CCOc1ccc(N(CC(=O)NC2CCCCC2C)S(=O)(=O)c2c(C)noc2C)cc1 (stereo not drawn),-4.39% (inactive),–
O=C1C(=NO)CCCc2ccccc21,-3.23% (inactive),–
O=C1/C(=N\O)Cc2ccccc21,-5.15% (inactive),–

Structure (SMILES),inhibition,inhibition [1]
O=C(O)CC1SC(N/N=C/c2ccc(Br)cc2)NC1=O (stereo not drawn),3.06% (inactive),–
COc1ccc(OC)c(S(=O)(=O)N(C)CC(=O)N2CCCCC2)c1,-7.78% (inactive),–
CC(C)C1C(=O)N(Cc2cn(CCC3OCCO3)nn2)CCS(=O)(=O)N1Cc1ccc(-c2ccc(Cl)c(Cl)c2)cc1 (stereo not drawn),-2.32% (inactive),–
CN=c1scc(C)n1/N=C/c1cc(Br)c(O)c(Br)c1,-1.49% (inactive),–
Cc1c(Br)c(O)c(Br)c(O)c1/C=N/n1c(-c2ccccc2)n[nH]c1=S,21.5% (inactive),–
Oc1c(Br)cc(Br)cc1/C=N/n1c(-c2ccccc2)n[nH]c1=S,-12.7% (inactive),–
Oc1ccc(/C=N/n2c(-c3ccccc3)n[nH]c2=S)cc1Br,13.5% (inactive),–
COc1ccccc1N1C(=O)CC(N2CCN(c3ccc(F)cc3)CC2)C1=O (stereo not drawn),-6.31% (inactive),–
O=C(CN(Cc1ccccc1Cl)C(=O)c1csnn1)NCc1ccc2c(c1)OCO2,-1.47% (inactive),–
Cc1nc2nc(-c3ccccc3)cn2nc1C,-1.38% (inactive),–
Cc1ccc(-c2cn3nc(C)c(C)nc3n2)cc1,-9.37% (inactive),–
COc1ccc(C(=O)N(CC(=O)NC(C)(C)C)c2ccc3c(c2)OCCO3)cc1OC,-3.24% (inactive),–
Cn1c(-c2ccccc2)cc(=NNS(C)(=O)=O)c2cc(S(=O)(=O)O)ccc21,7.43% (inactive),–
Oc1ccc(CN2CCCCC2)nc1-c1ccccc1,-3.27% (inactive),–
Oc1ccc2ccccc2c1CN1CCCCC1,-0.78% (inactive),–
c1ccc(-c2ccc(-c3csnn3)cc2)cc1,0.69% (inactive),–
COc1ccc(S(=O)(=O)c2c(C)c(NS(=O)(=O)c3ccccc3)cc(C)c2O)cc1,-5.22% (inactive),–
CCOC(=O)c1ccccc1NS(=O)(=O)c1ccc(OCC)cc1,-6.45% (inactive),–
COc1ccc(S(=O)(=O)Nc2ccc(O)c3ccccc23)cc1,70.6% (inactive),–
CCOc1ccc(S(=O)(=O)Nc2ccccc2SC)cc1,6.41% (inactive),–
CC1(c2ccc(Cl)cc2)NC(=O)N(CC(=O)NCCC2=CCCCC2)C1=O (stereo not drawn),-2.9% (inactive),–
COc1ccc(-n2c(=S)[nH]c3cc(C(=O)Nc4cc(C(N)=O)ccc4OC)ccc3c2=O)c(OC)c1,-13.4% (inactive),–
COc1cc(N)c(Cl)cc1C(=O)OCC(=O)NC1CCCC1,-6.23% (inactive),–

Structure (SMILES),inhibition,inhibition [1]
CC(C)c1ccc(NC2CCCN(C(=O)CN3CCCC3=O)C2)cc1 (stereo not drawn),-7.87% (inactive),–
C=CCNC(=S)NNC(=O)c1csc(C)c1CC,2.43% (inactive),–
CCOc1ccc(NC(=O)CN(C)C(=O)C2=COCCO2)cc1OCC,-3.6% (inactive),–
CC(=O)c1ccc(Sc2ccccc2)c([N+](=O)[O-])c1,3.06% (inactive),–
Nc1ccccc1Sc1ccc(C(=O)c2ccccc2C(=O)O)cc1[N+](=O)[O-],17.6% (inactive),–
Cc1ccc(C(=O)c2c(C)oc3c2C(=O)C(=O)c2ccccc2-3)cc1,21.1% (inactive),–
O=C(c1ccccc1)c1coc2c1C(=O)c1ccccc1C2=O,6.1% (inactive),–
Cc1oc2c(c1C(=O)c1ccc(Cl)cc1)C(=O)C(=O)c1ccccc1-2,28% (inactive),–
COc1ccc(C(=O)c2coc(-c3ccccc3C(=O)O)c2C(=O)O)cc1,2.56% (inactive),–
O=C1c2ccccc2C(=O)c2c1oc(C(F)(F)F)c2C(=O)c1ccccc1,-2.07% (inactive),–
COc1ccc(C(=O)c2c(C(F)(F)F)oc3c2C(=O)c2ccccc2C3=O)cc1,9.03% (inactive),–
Cc1ccc(C(=O)c2c[nH]cc2-c2ccccc2)cc1,-3.21% (inactive),–
Cc1ccc(C(=O)c2coc3ccc(O)cc23)cc1,2.6% (inactive),–
CN1CCN(CCCNC(=O)Cn2ncc3c4ccccc4n(C)c3c2=O)CC1,-0.7% (inactive),–
CCOc1ccc(C(=O)Nc2cccc(NC(=O)c3cccs3)c2)cc1[N+](=O)[O-],-6.19% (inactive),–
COc1cc(OC)cc(C(=O)NCCCNC(=O)c2cccnc2)c1,-1.78% (inactive),–
Cc1nc(N2CCOCC2)[nH]c(=O)c1CCC(C)C,-3.29% (inactive),–
CC(=C\C(=O)O)/C(=C\c1cccc2ccccc12)C(=O)O,-1.16% (inactive),–
CCn1c(=S)sc2c(=O)n(-c3ccccc3)c(SCC(=O)NCc3ccco3)nc21,2.42% (inactive),–
CN1C[C@H]2CON(C)[C@H]2C[C@H]1c1cccc(-c2ccccc2)c1,-6.62% (inactive),-3.38%
COc1ccc(-n2c(-c3ccc(Br)cc3)nc(=S)c3c2CCCC3)cc1,-4.74% (inactive),–
